Most compounds without a hit are left out; they make up all but 9.3% or so of the library.
SMN2 splice enh: enhancers of SMN2 splice variant expression. HEK293 SMN2-luciferase splicing reporter, luminescence, 30-36 h. Potency, µM (series often up to 46.1 µM), inactives show at the highest dose activity change, positive = activation, actives largely listed as activators. hit rate 2.8% among 210,000; also: % of control where 0% means no effect; nearly all actives have a fitted effect of over 55% in size
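qHTS luciferase splicing reporter: luminescence rises when SMN2 exon 7 is included in transfected HEK293 cells. Compound exposure lasted 30-36 h at 37C, with 4.5 mM final sodium butyrate as control, followed by a ONE-Glo read.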
FLuc modulator: firefly luciferase modulation, counter-screen for miR-21 project | P08659 | purified FLuc, Km substrates, luminescence inhibition | Potency, µM (doses to about 57.5 µM), without a hit: at the highest dose activity change, negative = inhibition, actives largely listed as inhibitors | hit rate 6.9% among 360,000;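 also: plate controls were vehicle for no effect and reference inhibitor for full effect; nearly all actives have a fitted effect of over 55% in size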
Target sequence (P08659 whole entry, looked up): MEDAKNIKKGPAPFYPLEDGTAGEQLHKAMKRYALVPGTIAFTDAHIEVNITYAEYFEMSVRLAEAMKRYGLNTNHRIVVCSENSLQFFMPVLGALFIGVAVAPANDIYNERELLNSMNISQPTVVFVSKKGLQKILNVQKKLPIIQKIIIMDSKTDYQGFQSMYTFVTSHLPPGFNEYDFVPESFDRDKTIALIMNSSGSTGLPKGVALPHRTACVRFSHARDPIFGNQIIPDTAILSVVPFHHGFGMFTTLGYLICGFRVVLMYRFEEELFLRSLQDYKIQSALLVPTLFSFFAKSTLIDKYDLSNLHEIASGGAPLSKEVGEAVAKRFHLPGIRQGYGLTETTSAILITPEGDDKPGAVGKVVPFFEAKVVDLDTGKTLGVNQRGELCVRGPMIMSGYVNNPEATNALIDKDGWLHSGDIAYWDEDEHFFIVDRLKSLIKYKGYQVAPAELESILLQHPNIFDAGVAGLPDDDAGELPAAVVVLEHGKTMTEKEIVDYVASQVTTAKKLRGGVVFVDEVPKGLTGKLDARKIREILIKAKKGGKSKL
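Purified P. pyralis luciferase (10nM final) with 10uM D-luciferin and 10uM ATP (Km levels) in 50mM Tris acetate pH 7.5, 10mM Mg acetate, 0.01% Tween-20, 0.05% BSA; qHTS 6-point titration, ~60 µM downward; luminescence read.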
ELG1 genotox: inducers of genotoxicity in HEK293T ELG1-luciferase cells; HEK293T ELG1-luciferase reporter, luminescence, 16 h; hit rate 1.3% among 330,000; AID 504466; Potency, µM (titrated, usually from 46 µM), inactives show at the top dose activity change, positive = activation, usual class: activators; also: % of control where 0% means no effect; nearly all actives have a fitted effect of over 60% in size
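Reporter readout depends on ELG1 protein level, which increases with genetic stress. After 16 hr compound exposure at 37 °C, luciferase activity was quantified using ONE-Glo.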
Rab9 prom act: Rab9 promoter activation; Huh7 Rab9 promoter-luciferase reporter, luminescence, 24 h; Potency, µM (series often up to 9.22 µM), for inactives: at the top dose activation, negative = inhibition, usual class: activators; hit rate 2.8% among 320,000; also: % of control where 0% means no effect; nearly all actives have a fitted effect of over 60% in size
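Cells were plated at 1500 per well in reduced-serum medium with 10% FBS and left 2 h. Compound in DMSO was then added for 24 h at 37 °C. Reporter signal was read by luminescence after 10 min with luciferase detection reagent.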
NPC1 promoter act: activators of NPC1 promoter; Huh7 NPC1 promoter luciferase reporter, 24 h; Potency, µM (titrated, usually from 9.22 µM), for the others: top-dose activation, usual class: activators; hit rate 2.4% among 320,000; AID 485313; also: % of control where 0% means no effect; nearly all actives have a fitted effect of over 60% in size
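Huh7 reporter cells (NPC1 promoter driving luciferase) are dosed with compound for 24 h at 37 °C, 5% CO2; luciferase detection reagent is then added and luminescence measured after 10 min at ambient temperature.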
ELG1 repair inh: inhibitors of ELG1-dependent DNA repair in HEK293T cells; Potency, µM (top dose mostly 46.1 µM), for inactives: at the top dose activity change, negative = inhibition, hits mostly inhibitors; hit rate 2.3% among 330,000; HEK293T ELG1-luciferase reporter, luminescence, 16 h; DNA damage induced by 5-fluorouridine; also: % is scaled to controls: 0 for no effect and ±100 for the full control effect; nearly all actives have a fitted effect of over 55% in size
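Step one: seed 2,000 cells per well. Step two: pin-transfer compound or DMSO alongside 5-fluorouridine. Step three: incubate 16 hr, 37 °C, 5% CO2. Step four: add ONE-Glo, wait 30 min, read luminescence.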
Starred values were filed as active, the others as inactive; ? = inconclusive; . = not tested or not shown; [ ] = remark or other dose. Calls follow the shape of the dose curve; as a rule, active = well fitted curve in the direction sought with a large enough effect; inconclusive = small, poorly fitted or top-dose-only effect, or another doubt; inactive = no such curve, though single readings can be large; an effect the other way counts as inactive or inconclusive. Potency is read from the fitted curve at half-maximal effect.

SMILES | SMN2 splice enh | FLuc modulator | ELG1 genotox | Rab9 prom act | NPC1 promoter act | ELG1 repair inh
O=C(c1cnn2c(C(F)(F)F)cc(-c3ccco3)nc12)N1CCCCCC1 | 2% | 11% | 0% | 2% | -3% | 0%
COCc1[nH]nc2c1C(c1ccnc3ccccc13)C(C#N)=C(N)O2 (stereo not given) | -3% | 2% | 2% | 7% | 0% | 11%
CC1SCC(NC(=O)c2cccc(Cl)c2)CS1 (stereo not given) | . | -8% | 2% | 1% | 5% | -6%
O=c1c(C=NCCN2CCNCC2)c(-c2ccccc2)[nH]n1-c1ccc([N+](=O)[O-])cc1 | . | ? | 13% | ? | ? | ?
CCN=C1S/C(=C\c2ccc(N3CCOCC3)cc2C)C(=O)N1CC | -12% | -9% | -2% | -15% | -16% | 5.8µM*
CCOc1cc(/C=N/N=C(N)N)ccc1OCc1ccc(Cl)cc1 | -62% | ? | 1% | -5% | -5% | -11%
CC(C)(C)NC(=O)c1ccccc1-c1nc(-c2ccccc2Cl)no1 | -8% | 12µM* | 6% | -4% | -2% | 1%
CCN(CC)C(=O)CN1C(=O)/C(=C/c2ccccc2)SC1=S | . | ? | -3% | -2% | -5% | 7%
CCOc1ccccc1Nc1nc(N)nc(CSc2nccc(C)n2)n1 | 21% | -5% | 1% | 7% | 5% | -14%
CC(C)=CC(=O)OCc1cc([N+](=O)[O-])cc2c1OCOC2 | ? | 24µM* | ? | ? | 10% | ?
CC1CN(C(=O)c2cccc(COc3ccc(Br)cc3)c2)CC(C)O1 (stereo not given) | 4µM* | 4.8µM* | ? | 3.5µM* | 1.6µM* | ?
Cc1[nH]c2ccccc2c1NC(=O)CN1CCN(c2cccc(C(F)(F)F)c2)CC1 | -6% | -16% | . | . | . | .
O=C(CCCN1C(=O)/C(=C/c2cccs2)SC1=S)Nc1cc([N+](=O)[O-])ccc1O | . | 8% | -1% | 0% | -6% | 7%
CCC(=O)N1CCN(c2ccc(NC(=O)c3cc4ccccc4o3)cc2Cl)CC1 | -109% | ? | -60% | -5% | 1% | 5.8µM*
O=C1C2C3C=CC(CC3)C2C(=O)N1/N=C/c1ccc(O)cc1 (stereo not given) | 2% | 15µM* | ? | 26% | ? | ?
CCN(CC)C(=O)COC(=O)c1cc(-c2ccc(OC)cc2)nc2ccccc12 | -23% | 7.6µM* | -9% | 4% | 10% | ?
NC(=O)C1(N2CCCCC2)CCN(c2nc(-c3ccc(Br)cc3)cs2)CC1 | -42% | 0% | -2% | -2% | 0% | ?
Cn1c(=O)c(C(N)=S)cn(-c2ccccc2)c1=O | . | -2% | -1% | 2% | -2% | 22%
S=C(Nc1ccccc1)Nc1nccs1 | ? | 15µM* | 8% | ? | 2.5µM* | ?
O=[N+]([O-])c1ccc(O)c(/C=N/Nc2ccc(Cl)nn2)c1 | -66% | ? | 7% | -5%[1.84 µM] | 3.2µM* | ?
Cc1cc(C)cc(NC(=O)c2ccc(CSc3nnnn3C)cc2)c1 | -11% | 13µM* | 0% | 19% | 9% | 27%
Cc1ccc(Nc2ccc(-n3ccnc3)nn2)cc1C | -2% | 17µM* | 3% | -5% | -3% | ?
C=CCN=c1scc(C)n1/N=C/c1ccc(O)c(O)c1 | 16µM* | 27µM* | ? | 1% | -3% | ?
CS(=O)(=O)N1CCC(C(=O)Nc2ccc(F)c(Cl)c2)CC1 | . | -2% | 0% | 0% | -5% | 0%
CSc1ncccc1C(=O)OCC(=O)c1ccc(C)s1 | . | . | 1% | . | . | 16%
SMILES | SMN2 splice enh | FLuc modulator | ELG1 genotox | Rab9 prom act | NPC1 promoter act | ELG1 repair inh
Cc1cc(NCc2ccccc2)n2ncnc2n1 | -23% | 0% | 0% | -1% | -9% | -8%
Cc1cc(/C=C(\C#N)C(=O)NCC2CCCO2)c(C)n1-c1ccc(Cl)cc1 (stereo not given) | . | 4.3µM* | 1% | 3.5µM* | ? | ?
Cc1ccc(-c2nnc(SCC#CCOC(=O)c3cccs3)o2)cc1 | 6% | 19µM* | 12% | 20% | 18% | ?
Cc1cc(Cl)cc(C)c1OCC(=O)NC1CCCCCC1 | . | . | 2% | . | . | 0%
Cc1ccc(NC(=O)CCc2c(C)nc3cc(-c4ccccc4)nn3c2C)cc1F | 19% | 11µM* | . | . | . | .
O=C(COC(=O)c1ccc(Cl)cc1O)Nc1cccnc1Cl | . | -1% | -1% | 13% | 0% | ?
COC(=O)c1c(-c2ccccc2)c[nH]c1C | . | 27µM* | 11% | -1% | 3% | ?
COc1ccc(OC)c(Nc2ccc(Nc3cc(OC)ccc3OC)nn2)c1 | -13% | 3% | -3% | -2% | -1% | ?
CC(=O)CSc1nc2cc3c(cc2cc1C#N)OCCO3 | . | 0.67µM* | ? | ? | 3.2µM* | ?
Cc1ccccc1NC(=O)CCN1C(=O)c2ccccc2Sc2ncccc21 | . | -1% | . | . | . | .
O=C(NCc1ccccc1)c1csc(-c2cccnc2)n1 | . | -2% | -16% | 1% | 12% | 5.8µM*
N#Cc1c(N)nc(N)nc1Nc1ccc(Br)cc1 | . | 6µM* | 9.2µM* | 1.4µM* | 1.3µM* | ?
CS(=O)(=O)c1cnc(-c2ccccc2)nc1Sc1ccc(F)cc1 | . | -18% | ? | 2% | -5% | 2%
CCOC(=O)N1CCN(C(=O)N2CCOCC2)CC1 | 21% | 6%[2.3 µM] | 0% | -1% | -2% | 19%
COc1ccc(-n2nc(C(=O)NCC(=O)N3CCC(C)CC3)c3ccccc3c2=O)cc1Cl | . | 1.9µM* | -7% | 21% | 24% | ?
Cc1cccc(CCN=C(N)NS(=O)(=O)c2ccccc2)c1 | . | 1% | -2% | -1% | -2% | -1%
S=c1[nH]c2ncccc2o1 | 14% | -6% | -2% | 11% | -2% | 0%
O=C(O)c1cc2nc(-c3ccccc3)cc(-c3ccccc3)n2n1 | . | -15% | 4% | -10% | 0% | 15%
CSc1ccccc1OCc1cc(C(=O)N2CCN(C3CCCC3)C(=O)C2)no1 | . | 17µM* | ? | ? | ? | ?
O=C1/C(=C/c2ccc(Br)cc2)Oc2cc(O)ccc21 | . | 3.8µM* | 4% | ? | 23% | ?
O=C1CCCN1CCCNC(=S)Nc1ccc(Nc2ccccc2)cc1 | -20% | -4% | -12% | -4% | 1% | 15µM*
Nc1ccc2nc(SCc3ccccc3F)sc2c1 | . | 1.7µM* | ? | ? | 26% | ?

Compound activity as filed in PubChem.
